Only some compounds are listed: those with a hit (about 2.2% of all), similar ones and a draw of the others.
p53 PUMA act: re-activators of the mutant p53 pathway; SW480 PUMA-promoter luciferase, p53 mutant reactivation; activation, % at 9.98 µM; hit rate 1.5% among 28,000; in the data active = activation above about 52%
ID4 binder: binders of human ID4 protein. hit rate 1.2% among 31,000. small molecule microarray, Flag-ID4 binding, fluorescence F/B. P47928. AID 624137. calls only; call rule not given here;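 note: a binder raises fluorescence above local background on the spot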
Target sequence (P47928 whole entry, looked up): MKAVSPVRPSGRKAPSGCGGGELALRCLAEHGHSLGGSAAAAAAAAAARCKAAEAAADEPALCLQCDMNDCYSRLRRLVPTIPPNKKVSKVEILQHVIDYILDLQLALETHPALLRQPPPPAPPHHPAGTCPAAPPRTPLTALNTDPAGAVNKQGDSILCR
Hits are given with their value; i = inactive; nt = no result given; + = active, no number.

SMILES	p53 PUMA act	ID4 binder
CC[C@H]1CN2CCc3cc(OC)c(OC)cc3[C@@H]2C[C@@H]1C[C@H]1NCCc2cc(O)c(OC)cc21	i	nt
O=C1/C(=C/c2ccccc2)C[C@@]2(O)C3Cc4ccc(O)c5c4[C@@]2(CCN3CC2CC2)[C@H]1O5	i	nt
COC1=CC(=O)O[C@@H](CCc2ccc3c(c2)OCO3)C1	i	i
COC(=O)c1cc2c(cn1)[nH]c1ccccc12	i	i
CC(=O)O[C@H]1CC[C@]2(C=O)[C@H]3CC[C@]4(C)[C@@H](C5=CC(=O)OC5)CC[C@]4(O)[C@@H]3CC[C@]2(O)C1	nt	i
Cc1c(C(=O)c2cccc3ccccc23)c2cccc3c2n1[C@@H](CN1CCOCC1)CO3	i	+
C[C@H]1O[C@@H](O[C@H]2C[C@@H](O)[C@]3(CO)C4C(CC[C@]3(O)C2)[C@@]2(O)CC[C@H](C3=CC(=O)OC3)[C@@]2(C)C[C@H]4O)[C@@H](O)[C@@H](O)[C@H]1O (some centres undefined)	nt	i
COC1=CC(=O)O[C@@H](/C=C/c2ccccc2)C1	78	i
CCOC(=O)c1cc2c(cn1)[nH]c1ccccc12	65	i
